For orientation: AC50 means the concentration giving half of the maximal activity seen.

Out of some 16,000 compounds screened, about 5,700 (36%) were called active. Another 24% or so got no clear call; they are omitted. The list shows a part of the results. A number with no mark means an inactive call. Calls follow the shape of the dose curve; as a rule, active = well fitted curve in the direction sought with a large enough effect; inconclusive = small, poorly fitted or top-dose-only effect, or effect the other way; inactive = no such curve, though single readings can be large or run the other way.
% is scaled to controls: 0 for no effect and ±100 for the full control effect.

Sequence of Cytochrome P450 1A2 (Homo sapiens) (P05177 whole entry, looked up): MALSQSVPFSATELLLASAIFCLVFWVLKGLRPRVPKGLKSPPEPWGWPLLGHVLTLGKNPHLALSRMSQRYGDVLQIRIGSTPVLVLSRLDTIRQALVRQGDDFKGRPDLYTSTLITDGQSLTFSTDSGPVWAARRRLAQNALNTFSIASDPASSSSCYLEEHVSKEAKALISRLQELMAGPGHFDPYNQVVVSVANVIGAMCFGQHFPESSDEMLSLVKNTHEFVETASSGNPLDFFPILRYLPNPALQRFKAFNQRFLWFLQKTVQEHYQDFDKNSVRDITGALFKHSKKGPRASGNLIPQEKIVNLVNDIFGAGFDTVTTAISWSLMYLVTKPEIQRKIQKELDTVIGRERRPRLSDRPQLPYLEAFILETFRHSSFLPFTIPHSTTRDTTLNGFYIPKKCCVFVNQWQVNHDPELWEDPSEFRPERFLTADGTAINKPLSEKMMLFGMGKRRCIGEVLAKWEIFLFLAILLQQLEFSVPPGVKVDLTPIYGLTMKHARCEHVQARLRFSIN

The assay concerns the target Cytochrome P450 1A2 (Homo sapiens) (UniProt P05177). In words: Cytochrome panel assay with activity outcomes. The note with it: recombinant CYP, pro-luciferin dealkylation, luminescence, p450-cyp1a2; series mostly up to 57.1 µM; activity, negative = inhibition: at the top concentration.
For the compound `CCc1cc2c(nc1CC)CCN(CC/C(C)=N/O[C@@H](C)c1cc(-c3c(C)cc(C)cc3C)no1)C2`, the activity, negative = inhibition is -8.6% [at 11.4 µM]. `Cc1nc(N/N=C/c2ccccc2)nc(N(C)c2ccccc2)c1[N+](=O)[O-]`: the AC50 was 1.58 µM (active). `N[C@@](CCc1ccccc1)(C(=O)O)c1ccccc1`: the activity, negative = inhibition is -9.59% [at 11.4 µM]. The same measure, in the same setting: next, `O=c1ccc(Oc2nc(N3CCOCC3)nc(N3CCOCC3)n2)n[nH]1`: 6.81%. `Cc1nc(SCC(=O)Nc2c(C)n(C)n(-c3ccccc3)c2=O)nc(C)c1C`: the “activity, negative = inhibition” value was -3.65%.

Turning to `CCN=C(Nc1cccc(F)c1)SC1CC(=O)N(c2ccc(OC)cc2)C1=O` (stereo not drawn), the AC50 was 6.31 µM (active). The same measure, in the same setting: the value for `CCC(=O)NNc1cc(=O)c2c(=O)n(C)c(=O)n(C)c2[nH]1` was 2.82 µM (active); that for `O=c1oc2c(CN3CCOCC3)c(O)ccc2c2ccccc12` was 1.26 µM (active).

For `COCCn1c(=O)c(C)nc2cnc(Oc3ccc(OC)cc3)nc21`, the AC50 is 15.8 µM (active). For the compound `CNc1cc(CSC)nc(SCc2ccc(Cl)c(Cl)c2)n1`, the AC50 is 4.47 µM (active). With `O=C(O)c1cccnc1C(=O)O`, the “activity, negative = inhibition” value was -5.13%. Consider `Fc1ccc(C2=Nn3c(Cc4ccccc4F)nnc3SC2)cc1`, for which the AC50 is 0.355 µM (active). `CCOC(=O)c1c(-c2ccc(C)o2)csc1NC(=S)NC(=O)N(C)C`: the AC50 is 1.58 µM (active). As for `Cc1nnc(S(=O)(=O)c2ccc(N=Nc3c(N)nc(N)nc3N)cc2)s1`, the activity, negative = inhibition was -10.2% [at 2.29 µM]. `CC(=O)OC[C@@H]1O[C@@H](O/N=C2/C[C@@H](O)[C@@H](O)[C@@H]3[C@@H]4C(=O)N(Cc5ccccc5)C(=O)[C@H]4CC[C@H]23)[C@H](OC(C)=O)[C@H](OC(C)=O)[C@@H]1OC(C)=O`: the activity, negative = inhibition was -1.74% [at 11.4 µM]. Same read-out and setting: next, `CCC(C)NS(=O)(=O)c1ccc(OCC(=O)NCC2CCCO2)cc1` (stereo not drawn): 18.2%; `CCN1C(=O)[C@@H]2[C@H]3C(=CC[C@@H]2C1=O)C1(OCCCO1)[C@H]1O[C@@H]1[C@H]3O`: -2.44% [at 11.4 µM]; `COc1ccc(-c2nnn(Cc3nc(N)nc(N4CCOCC4)n3)n2)cc1OC`: -27.8%. As for `[Li+]`, the “activity, negative = inhibition” value was -2.16%.

`CC(=O)CC(=O)Nc1ccc2ccccc2c1`: the AC50 is 2 µM (active). Still for that read-out and setting: the value for `CCSc1nc2c(c(=O)[nH]1)C(c1ccncc1)C(C(=O)OC(C)C)=C(C)N2` (stereo not drawn) was 15.8 µM (active). In the case of `Cc1ccc(C(c2nnnn2CC2CCCO2)N2CCN(C(=O)c3ccco3)CC2)cc1` (stereo not drawn), the “activity, negative = inhibition” value was -19.2%. Still for that read-out and setting: next, `Cc1cc(C)n(-c2ccc(F)cc2)c(=O)c1C(=O)O`: 3.85%.

The record behind these values is PubChem BioAssay AID1851 (National Center for Advancing Translational Sciences (NCATS), 2009).
